The text below walks through data of PubChem BioAssay.

The source made the active and inactive calls.

Assay [1] is described as follows: E. coli DRC41 culture turbidity changes, primary screen, E. coli filamentation inducer project, strain DRC41, OD650, 48 h (AID 1152).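 Further: E. coli MC1000 strain DRC41 lacking acrAB efflux pump and sulA.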 Conditions: E. coli DRC41 (acrAB sulA), higher = more signal, called active from +8 up or from −8 down.
Assay [2] can be described thus: small-molecule binders of probe aLefty1, primary screen, biochemical, small-molecule microarray, 635/667 nm fluorescence (AID 1153).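 Further: score merges spot fluorescence with signal-to-noise ratio from the scanned slide images.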 The note with it: higher = more signal.
Assay [3] is described as follows: PSAC antagonists in infected red cells, primary screen, cell-based, P. falciparum Indochina, OD700, 1 h (AID 1154). Conditions: P. falciparum Indochina infected RBC osmotic lysis, higher = more signal, called active from +8 up or from −8 down.
Assay [4] can be described thus: PSAC antagonists in infected red cells, primary screen, cell-based, P. falciparum Indochina, OD700, 2 h (AID 1155).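 Further: lysis reports solute entry through the parasite surface anion channel PSAC; channel blockers reduce lysis of infected cells.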 Conditions: P. falciparum Indochina infected erythrocytes, osmotic lysis OD700; higher = more signal, called active from +8 up or from −8 down.
The nature of assay [5]: osmotic lysis modulators in infected erythrocytes, primary screen, PSAC antagonist project, cell-based, P. falciparum Indochina, OD700, 3 h (AID 1156). Conditions: higher = more signal, called active from +8 up or from −8 down.
A short description of assay [6]: PSAC antagonists in infected red cells, primary screen, cell-based, P. falciparum Indochina, OD700, 18 h (AID 1157). Conditions: P. falciparum Indochina infected erythrocytes, osmotic lysis OD700, 18 h; higher = more signal, called active from +8 up or from −8 down.
The nature of assay [7]: modulators of S6 phosphorylation in cells, primary screen, cell-based, A549, cytoblot, luminescence, serum-stimulated (AID 1158).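 Further: serum-stimulated A549 lung adenocarcinoma cells; signal is phosphorylated S6 detected by cytoblot immunostaining with HRP secondary.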 The note with it: A549 phospho-S6 cytoblot, 5 h, higher = more signal.
In assay [8] the target is NADPH oxidase 2 (Homo sapiens) (UniProt P04839). Kind of assay: NOX2-dependent H2O2 signal modulators, primary screen, NOX inhibitor project, cell-based, HEK293-NOX2, PMA-stimulated, Amplex Red fluorescence (AID 1159). Further: test concentration not given here. The note with it: 45 min, higher = more signal, called active from +8 up or from −8 down.
Assay [9] deals with NADPH oxidase 4 (Homo sapiens) (UniProt Q9NPH5). As to the kind of experiment: NOX4-dependent H2O2 signal modulators, primary screen, NOX inhibitor project, cell-based, HEK293-NOX4, tetracycline-induced, Amplex Red fluorescence (AID 1160). Conditions: 45 min, higher = more signal, called active from +8 up or from −8 down.
The target of assay [10] is NADPH oxidase 5 (Homo sapiens) (UniProt Q96PH1). As to the kind of experiment: NOX5-dependent H2O2 signal modulators, primary screen, NOX inhibitor project, cell-based, HEK293-NOX5, Amplex Red fluorescence (AID 1161). The note with it: HEK293-NOX5, ionomycin, 45 min, higher = more signal.
The nature of assay [11]: A549 cell viability effects, profiling panel, calcein-AM fluorescence, 48 h, basal (AID 1162). Further: test concentration not given here. Conditions: higher = more signal.
A short description of assay [12]: adipocyte viability effects, profiling panel, cell-based, 3T3-L1 adipocytes, calcein-AM fluorescence, 48 h, basal (AID 1163). Further: test concentration not given here. The note with it: 3T3-L1 adipocytes viability, higher = more signal.
The nature of assay [13]: HepG2 cell viability effects, profiling panel, calcein-AM fluorescence, 48 h, basal (AID 1164). Further: test concentration not given here. Conditions: higher = more signal.
Assay [14] is described as follows: MM1S cell viability effects, profiling panel, calcein-AM fluorescence, 48 h, basal (AID 1165).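 Further: viability of MM1S multiple myeloma cells under basal unstimulated conditions; test concentration not given here.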 Conditions: higher = more signal.
Assay [15] in a line: basal RPMI8226 viability, no added stimulus, profiling panel, cell-based, calcein-AM fluorescence, 48 h, PK04 Diversity Set (AID 1166).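 Further: cells grown under basal conditions without added stimulus; test concentration not given here.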 The note with it: RPMI8226 myeloma viability, higher = more signal.
Assay [16] can be described thus: basal HepG2 mitochondrial membrane potential changes, profiling panel, cell-based, JC-1 fluorescence, 24 h, 100 nL compound (AID 1167). Further: test concentration not given here. Conditions: higher = more signal.
The nature of assay [17]: basal 3T3-L1 adipocyte mitochondrial potential changes, profiling panel, cell-based, JC-1 fluorescence, 3T3-L1 adipocytes, 24 h, 100 nL compound (AID 1168). Further: test concentration not given here. Conditions: JC-1 mitochondrial fluorescence, higher = more signal, called active from +8 up or from −8 down.
Assay [18] is described as follows: basal RPMI8226 mitochondrial membrane potential changes, profiling panel, cell-based, JC-1 fluorescence, 24 h, 100 nL compound (AID 1169). Further: test concentration not given here. The note with it: RPMI8226 myeloma, JC-1 mitochondrial potential fluorescence, higher = more signal.
Assay [19] in a line: basal MM1S mitochondrial membrane potential changes, profiling panel, cell-based, JC-1 fluorescence, 24 h, 100 nL compound (AID 1170). Further: test concentration not given here. Conditions: higher = more signal.
Assay [20] can be described thus: A549 lung cancer cell viability effects, profiling panel, resazurin fluorescence, 24 h, PK04 Diversity Set (AID 1171). Further: test concentration not given here. The note with it: higher = more signal, called active from +8 up or from −8 down. (In general: Resazurin is reduced to fluorescent resorufin, in cell work by metabolically active cells.)

Sequence of NADPH oxidase 5 (Homo sapiens) (Q96PH1 whole entry, looked up): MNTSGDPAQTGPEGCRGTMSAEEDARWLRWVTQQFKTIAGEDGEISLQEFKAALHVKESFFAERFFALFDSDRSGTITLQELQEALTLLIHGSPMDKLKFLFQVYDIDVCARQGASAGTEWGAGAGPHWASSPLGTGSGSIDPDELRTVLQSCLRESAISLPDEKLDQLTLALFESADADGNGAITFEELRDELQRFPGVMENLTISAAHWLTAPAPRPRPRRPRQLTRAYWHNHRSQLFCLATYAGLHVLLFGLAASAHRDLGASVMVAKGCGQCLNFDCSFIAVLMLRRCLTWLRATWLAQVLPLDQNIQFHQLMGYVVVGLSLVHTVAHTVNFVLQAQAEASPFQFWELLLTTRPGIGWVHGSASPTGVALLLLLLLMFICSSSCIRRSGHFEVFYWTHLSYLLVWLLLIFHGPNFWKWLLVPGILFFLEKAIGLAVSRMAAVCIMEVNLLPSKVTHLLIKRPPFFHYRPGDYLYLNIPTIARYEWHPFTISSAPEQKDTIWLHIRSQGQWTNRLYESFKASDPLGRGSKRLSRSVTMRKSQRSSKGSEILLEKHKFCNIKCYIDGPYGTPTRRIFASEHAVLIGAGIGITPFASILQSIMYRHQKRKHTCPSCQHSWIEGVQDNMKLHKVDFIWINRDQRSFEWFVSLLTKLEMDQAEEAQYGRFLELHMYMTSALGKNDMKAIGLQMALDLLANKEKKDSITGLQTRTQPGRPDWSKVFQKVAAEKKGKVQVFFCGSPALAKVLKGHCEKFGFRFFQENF
Sequence of NADPH oxidase 2 (Homo sapiens) (P04839 whole entry, looked up): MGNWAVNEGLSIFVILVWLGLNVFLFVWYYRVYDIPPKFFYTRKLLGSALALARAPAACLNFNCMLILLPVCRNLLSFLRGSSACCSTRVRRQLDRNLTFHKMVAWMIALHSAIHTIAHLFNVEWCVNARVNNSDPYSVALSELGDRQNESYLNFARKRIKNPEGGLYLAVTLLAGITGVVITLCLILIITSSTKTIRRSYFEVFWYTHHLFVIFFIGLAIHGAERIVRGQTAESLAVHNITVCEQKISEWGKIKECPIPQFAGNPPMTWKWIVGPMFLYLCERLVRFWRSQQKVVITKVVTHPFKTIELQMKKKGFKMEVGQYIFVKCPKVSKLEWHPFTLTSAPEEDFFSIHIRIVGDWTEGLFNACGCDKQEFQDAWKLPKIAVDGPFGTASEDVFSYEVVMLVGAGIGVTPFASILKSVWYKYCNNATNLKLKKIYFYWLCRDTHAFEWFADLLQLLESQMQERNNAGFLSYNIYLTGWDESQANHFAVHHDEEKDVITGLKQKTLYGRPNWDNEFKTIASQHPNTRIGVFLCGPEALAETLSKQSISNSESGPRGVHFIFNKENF
Sequence of NADPH oxidase 4 (Homo sapiens) (Q9NPH5 whole entry, looked up): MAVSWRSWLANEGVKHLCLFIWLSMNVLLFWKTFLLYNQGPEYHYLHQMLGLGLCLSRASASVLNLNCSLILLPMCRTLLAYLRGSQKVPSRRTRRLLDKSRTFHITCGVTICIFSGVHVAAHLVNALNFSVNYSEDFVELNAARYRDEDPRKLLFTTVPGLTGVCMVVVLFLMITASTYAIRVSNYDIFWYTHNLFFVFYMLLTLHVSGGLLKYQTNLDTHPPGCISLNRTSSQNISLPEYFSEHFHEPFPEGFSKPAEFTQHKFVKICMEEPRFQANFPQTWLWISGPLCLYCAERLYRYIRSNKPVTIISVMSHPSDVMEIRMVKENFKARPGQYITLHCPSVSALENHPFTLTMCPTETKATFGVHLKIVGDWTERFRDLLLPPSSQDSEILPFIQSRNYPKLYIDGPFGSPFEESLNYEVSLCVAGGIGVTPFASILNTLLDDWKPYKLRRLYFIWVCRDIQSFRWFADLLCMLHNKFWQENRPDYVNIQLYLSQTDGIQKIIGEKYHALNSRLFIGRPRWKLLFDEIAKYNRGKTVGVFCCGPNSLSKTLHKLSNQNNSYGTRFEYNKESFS

Consider `CCOC(=O)C1=NO[C@]2(C=C(Br)C3(OCCCO3)[C@H]3O[C@H]32)C1`, for which the z-score in [1] is 0.209 (inactive); in assay [3] it was -0.228 (inactive); in [4], 0.142 (inactive); in assay [5], -0.348 (inactive); in assay [6] it was 0.0748 (inactive); in assay [7] it was -0.428. Further, the z-score in [8] is 1.18 (inactive); in assay [9], 0.492 (inactive); in assay [10] it was 0.12; in assay [11] it was -0.718; in assay [12] it was -0.188; in assay [13], -0.186. Moreover, the z-score is -0.986 in assay [14]; -0.172 in assay [15]; -1.04 in assay [16]; -0.207 (inactive) in assay [17]; 0.157 in assay [18]; 0.199 in assay [19]. In addition, the z-score in assay [20] is 0.0721 (inactive). The composite z-score in assay [2] is -0.0075.

In the case of `CSCC[C@@H]1NC(=O)CC=C[C@@H](C)COC(=O)[C@@H](C)COC1=O`, the z-score in assay [1] is -0.136 (inactive); in assay [3] it was -0.434 (inactive); in assay [4], 0.28 (inactive); in assay [5], 0.742 (inactive); in assay [6] it was 0.0841 (inactive); in assay [7], -0.0649. In addition, the z-score in assay [8] was -1.13 (inactive); in [9] it was 0.279 (inactive); in assay [10] it was 0.238; in assay [11], 0.63; in assay [12], 0.115; in [13], 1.47. Also, the z-score is 0.269 in [14]; 0.341 in assay [15]; 0.852 in assay [16]; 0.0903 (inactive) in [17]; -0.994 in assay [18]; -0.122 in assay [19]. Further, the z-score in [20] is 0.377 (inactive). This molecule registered a composite z-score in assay [2] of -0.283.

Consider `COC(=O)CC=C[C@@H](C)[C@@H](C=NOC(C)CN1CCCc2nc(C)c(C)cc21)OC` (stereo not given in full), for which the z-score in [1] was -0.4 (inactive); in assay [3], 0.378 (inactive); in [4] it was 0.633 (inactive); in assay [5], -0.17 (inactive); in assay [6] it was 0.538 (inactive); in assay [7] it was -0.77. In addition, the z-score in assay [8] is -0.0618 (inactive); in [9], -0.14 (inactive); in assay [10], 0.372; in assay [11] it was 0.756; in [12], -0.274; in [13], 0.125. The z-score in assay [14] is 0.0457; in assay [15], 0.142; in assay [16], -0.16; in assay [17], 0.111 (inactive); in [18], -0.194; in [19] it was -0.259. In assay [20], the z-score is -0.399 (inactive). Further, in assay [2], the composite z-score is -0.202.

For `CCOC(=O)[C@H](Cc1ccccc1)NC(=O)CCC1CC(OC(=O)NCc2cccc3ccccc23)CC2(CCCC(COC(=O)NCCC(C)C)O2)O1` (stereo not given in full), the z-score in [1] was 0.165 (inactive); in [3], 15.9 (active); in [4], 1.95 (inactive); in assay [5] it was -2.04 (inactive); in assay [6], -0.492 (inactive); in [7], 0.255. Also, the z-score was 1.59 (inactive) in assay [8]; 1.24 (inactive) in [9]; 0.101 in assay [10]; 0.509 in [11]; -0.0617 in assay [12]; -0.166 in assay [13]. In addition, the z-score is 0.389 in assay [14]; 0.302 in assay [15]; -0.433 in [16]; -0.133 (inactive) in [17]; -0.758 in assay [18]; -0.121 in [19]. The z-score in [20] was 1.32 (inactive). The same molecule came in with a composite z-score in assay [2] of -0.0733.

Take `CC(C)=CCCC(C)=CCON=C1C[C@@H](O)[C@@H](O)[C@@H]2[C@@H]3C(=O)N(C(C)(C)C)C(=O)[C@@H]3CC[C@@H]12`: the z-score in assay [1] was -1.31 (inactive); in [3] it was 1.43 (inactive); in assay [4], 0.761 (inactive); in [5], 0.916 (inactive); in [6], 0.821 (inactive); in assay [7], -0.227. Besides, the z-score in assay [8] is -1.14 (inactive); in [9], -1.2 (inactive); in [10], -0.411; in assay [11], 0.0392; in assay [12], 0.523; in assay [13], 0.121. Moreover, the z-score was -1.09 in assay [14]; -0.562 in assay [15]; -0.279 in [16]; -0.365 (inactive) in assay [17]; -0.231 in assay [18]; 0.947 in [19]. For the same molecule, in [20], the z-score was -1.03 (inactive). The same molecule displayed a composite z-score in assay [2] of 0.167.

Regarding `CCOC(=O)NN=C1C[C@@H](O)[C@@H](O)[C@@H]2[C@@H]3C(=O)N(c4cccc(Oc5ccccc5)c4)C(=O)[C@@H]3CC[C@H]12`, the z-score in assay [1] is 0.0433 (inactive); in [3], 1.6 (inactive); in assay [4] it was -1.04 (inactive); in assay [5], 0.0278 (inactive); in [6] it was -1.58 (inactive); in [7], 0.742. Besides, the z-score in assay [8] is -0.515 (inactive); in assay [9], 0.209 (inactive); in assay [10], -1.33; in assay [11] it was 0.285; in assay [12], 1.01; in assay [13], -0.0233. The z-score in assay [14] was 0.0687; in assay [15] it was 0.443; in assay [16], 1.03; in assay [17], 0.675 (inactive); in assay [18], 0.00981; in [19] it was -1.56. The z-score in assay [20] is -0.263 (inactive). The molecule further came in with a composite z-score in assay [2] of -0.0958.

For `O=C1CCCC(C2=CCCCC2=O)C1` (stereo not given), the z-score in assay [1] is -0.316 (inactive); in [3] it was 0.599 (inactive); in assay [4], -0.349 (inactive); in [5], 0.231 (inactive); in assay [6], -0.168 (inactive); in assay [7], 0.142. In addition, the z-score is -0.7 (inactive) in assay [8]; -0.427 (inactive) in assay [9]; -0.253 in assay [10]; -0.965 in assay [11]; -0.824 in assay [12]; -0.114 in assay [13]. For the same molecule, the z-score in assay [14] is 0.322; in assay [15], 0.652; in assay [16], 0.512; in [17] it was -0.845 (inactive); in assay [18], 0.987; in assay [19], -0.857. The z-score in [20] was -0.684 (inactive). In addition, the composite z-score in assay [2] is -0.0224.

On to `CO[C@H]1COC(=O)[C@@H](Cc2ccccc2)NC(=O)[C@@H](C)COC(=O)CCC[C@@H]1C`, for which the z-score in assay [1] was 0.558 (inactive); in assay [3], -1.19 (inactive); in assay [4], -1.66 (inactive); in assay [5], -0.155 (inactive); in assay [6] it was -2.21 (inactive); in assay [7], 0.781. Moreover, the z-score is -0.785 (inactive) in assay [8]; 0.533 (inactive) in assay [9]; 0.789 in assay [10]; 0.704 in [11]; 0.0955 in assay [12]; 0.577 in assay [13]. Moreover, the z-score in [14] was -0.267; in assay [15] it was -0.283; in [16], -0.212; in assay [17] it was 0.00303 (inactive); in [18] it was -0.161; in [19], -1.23. Besides, in assay [20], the z-score was 0.6 (inactive). The molecule further gave a composite z-score in assay [2] of -0.309.

For the molecule `CCCCC#C[C@@H]1C=C[C@H](Oc2cc(OC)c(OC)c(OC)c2)[C@@H](COC(=O)OCC)O1`, the z-score in [1] is 0.525 (inactive); in assay [3], 8.03 (active); in assay [4], 0.673 (inactive); in assay [5], -0.172 (inactive); in assay [6], 0.0018 (inactive); in assay [7], -0.153. Besides, the z-score in [8] is -1.82 (inactive); in [9], 0.215 (inactive); in assay [10] it was -2.66; in [11] it was 1.75; in assay [12] it was -0.931; in assay [13], 0.928. In addition, the z-score in assay [14] is -2.65; in assay [15], -1.86; in assay [16], -0.163; in [17], 0.841 (inactive); in assay [18], 0.23; in [19], -0.254. In addition, the z-score in assay [20] was -0.108 (inactive). Moreover, in assay [2], the composite z-score is -0.147.
